This is a sample that favours compounds with a hit; in the whole collection about 2.2% have one here.
M4 PAM: CHRM4 positive allosteric modulation; P08173; CHO-K1 hM4/Gqi5, Fluo-8 calcium fluorescence, ACh EC20; 0% = ACh EC20, 100% = maximal ACh; activation, % at 3 µM; 360,000 compounds, 0.4% hits; AID 624126;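 active = activation above its plate's cutoff, the mean activation of sample wells plus 3 SD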
Target sequence (P08173 whole entry, looked up): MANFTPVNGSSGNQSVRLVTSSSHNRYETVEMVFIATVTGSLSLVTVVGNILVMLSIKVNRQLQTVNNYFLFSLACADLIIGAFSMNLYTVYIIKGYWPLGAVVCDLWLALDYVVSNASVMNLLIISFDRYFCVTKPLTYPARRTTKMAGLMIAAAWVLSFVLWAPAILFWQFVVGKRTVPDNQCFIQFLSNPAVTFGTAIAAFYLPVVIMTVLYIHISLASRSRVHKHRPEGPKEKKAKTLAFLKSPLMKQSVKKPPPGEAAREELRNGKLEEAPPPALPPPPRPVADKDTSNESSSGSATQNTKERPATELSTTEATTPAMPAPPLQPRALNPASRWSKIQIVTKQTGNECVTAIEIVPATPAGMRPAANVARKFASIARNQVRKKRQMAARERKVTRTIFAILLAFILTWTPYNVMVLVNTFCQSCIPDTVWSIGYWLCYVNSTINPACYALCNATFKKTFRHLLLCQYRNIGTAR
CHRM1 agonist: activates human CHRM1 receptor; P11229; CHO-K1 hM1, Fluo-8 calcium fluorescence, agonist mode; 0% DMSO, 100% acetylcholine EC100; activation, % at 3 µM; 360,000 compounds, 0.33% hits;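 active = activation above the run's mean compound activation plus 3 SD, cut at about 16% in these data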;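 also: peak over basal fluorescence ratio within a 140 s kinetic read after compound addition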
CHRM4 antagonist: antagonists of human muscarinic M4 receptor (CHRM4); P08173; CHO-hM4 cells, ACh EC80, Fluo-8 calcium fluorescence; inhibition, % at 3 µM; 360,000 compounds, 0.73% hits; AID 624125;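 active = inhibition above its plate's cutoff, the mean inhibition of sample wells plus 3 SD, cut at about 27% in these data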;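 also: 0% = acetylcholine EC80 with DMSO and 100% = DMSO without agonist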
M1 antag: human CHRM1 antagonism. CHO-K1 hM1, Fluo-8 calcium fluorescence, ACh EC80 antagonist. inhibition, % at 3 µM. 360,000 compounds, 1.3% hits. AID 588852;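 active = percent inhibition above its own plate's cutoff, namely the mean of that plate's compound wells plus 3 SD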;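 also: peak over basal fluorescence ratio during 140 s after agonist addition; 0% = ACh EC80 plus DMSO and 100% = DMSO alone without agonist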
M1 PAM: positive allosteric modulators of human M1 muscarinic receptor; P11229; CHO-K1 hM1, Fluo-8 calcium fluorescence, ACh EC20; 0% = ACh EC20, 100% = maximal ACh; activation, % at 3 µM; 360,000 compounds, 0.088% hits; in the data active = activation above about 19%, passing the limit was not always enough
M4 ag: agonists of human muscarinic M4 receptor (CHRM4). P08173. CHO-K1 hM4/Gqi5, Fluo-8 calcium fluorescence; vehicle 0%, full acetylcholine response 100%. activation, % at 3 µM. 360,000 compounds, 0.14% hits. AID 624127;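 active = activation above the run mean over all test wells plus 3 SD, cut at about 32% in these data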;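 also: peak over basal fluorescence ratio per well then scaled between controls; 0% = DMSO wells and 100% = acetylcholine at EC100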
The depositor's hits bear a star; / = no result shown.

SMILES | M4 PAM | CHRM1 agonist | CHRM4 antagonist | M1 antag | M1 PAM | M4 ag
Cc1ccccc1-n1nnnc1SC(C)C(=O)NC1CCCc2ccccc21 (stereo not given) | 6 | 0 | 3 | 1 | 4 | 2
COc1ccc(S(=O)(=O)n2c(N)nc3ccccc32)cc1 | -14 | -10 | 73* | 100* | -34 | 7
CC(C)(CO)NCC(O)COc1ccc2c(c1)CCC2 (stereo not given) | 2 | -9 | 3 | -8 | 12 | 1
Cc1cc(C)c(S(=O)(=O)N2CCCC(C(=O)NCc3cccnc3)C2)c(C)c1 (stereo not given) | -6 | -4 | 2 | 34* | -16 | 10
CN1CCN(c2ccccc2NC(=O)C(Cc2ccccc2)n2cccc2)CC1 (stereo not given) | -13 | -9 | 32* | -3 | -11 | 6
Cn1c(=O)c(C(=O)NCC2CCCO2)c(O)c2ccccc21 (stereo not given) | 18 | -3 | 33* | 1 | 9 | 2
Cc1oc2c(CN3CCCCC3)c(O)ccc2c(=O)c1-c1ccc(Br)cc1 | -14 | -10 | 30* | -5 | 21 | 0
COc1cc(-c2cnc3c(NC=O)cc(-c4cccc(C(=O)NCCN(C)C)c4)cn23)cc(OC)c1OC | 1 | -9 | -2 | -17 | 14 | 0
O=C(COc1ccc(Cl)cc1Br)NC(=O)NC1CCCC1 | 1 | -6 | 0 | 31* | -17 | 0
O=[N+]([O-])c1ccccc1/C=C/CN1CCCCC1 | -18 | -8 | 16 | 45* | -21 | 2
O=S(=O)(c1ccccc1)N1CCC(Oc2ccc(-n3cnnn3)cc2)CC1 | -12 | 2 | 28* | 37 | -15 | 26
CCn1c(CSCc2ccc(F)cc2)nnc1SCC(=O)NCc1ccccc1 | -9 | -4 | 24 | 4 | 0 | 4
Nc1nc(-c2ccc3c(c2)CCCC3)c(CC(=O)O)s1 | -15 | -3 | 29* | -10 | 6 | 1
COc1ccc(/C=N/NC(=O)c2ccn[nH]2)cc1COc1ccc(Cl)cc1Cl | 5 | 15 | 4 | 8 | 14 | 1
O=C(N/N=C/c1ccc(Cl)cc1Cl)c1n[nH]c2c1CCCC2 | 26* | -8 | -12 | -18 | 7 | 1
Cc1cc(OCC(=O)Nc2sc3c(c2C#N)CC(C)(C)NC3(C)C)c(C(C)C)cc1Cl | 3 | -1 | 3 | 0 | 7 | 5
CCCc1ccc2oc(C(=O)N(Cc3nccn3C)C(C)C)c(C)c2c1 | 17* | -5 | -28 | 21 | -11 | 2
C/C(CC(=O)Nc1cc(C)ccn1)=N\NC(=O)C(=O)Nc1cccc(C)c1 | -6 | -1 | 4 | 18 | -13 | 4
Nc1nc2ccccc2n1S(=O)(=O)c1ccc([N+](=O)[O-])cc1 | -13 | -11 | 16 | 30 | -31 | 2
COc1ccccc1-n1c(=O)c2c3c(sc2n2c(SC)nnc12)CCC3 | 10 | -2 | 1 | -8 | 11 | 0
Cc1ccccc1NC(=S)NN1CCN(C)CC1 | 30* | -5 | 3 | 11 | -3 | 1
Cc1ccc(C)c(OCCC(=O)OCC(=O)NCCNC(=O)COC(=O)CCOc2cc(C)ccc2C)c1 | -15 | 3 | 38* | 47* | -18 | 27
COCCNC(=O)c1ccc(N2CC3CC(C2)c2cccc(=O)n2C3)c(NC(=O)c2cc(OC)cc(OC)c2)c1 (stereo not given) | 1 | 0 | 0 | -17 | 16 | 0
COc1cc(CN(C)CC2CCCN(CCc3cccc(C(F)(F)F)c3)C2)ccc1O (stereo not given) | -15 | -9 | 22 | 49* | -29 | 1
COC(=O)[C@H](CC(C)C)NS(=O)(=O)c1ccccc1 | 10 | -5 | 3 | 9 | -3 | 0
SMILES | M4 PAM | CHRM1 agonist | CHRM4 antagonist | M1 antag | M1 PAM | M4 ag
CCc1cccc(C)c1NC(=O)c1ccc2c(c1)CCN2S(C)(=O)=O | -2 | -2 | -4 | -8 | 10 | 2
FC(F)(F)c1nnc(Nc2ccc(Cl)cc2)s1 | -8 | 3 | 8 | 6 | -8 | 12
COc1ccccc1CNC(=O)Nc1nc(C(N)C(C)C)cs1 (stereo not given) | 2 | -2 | 3 | -10 | 12 | 1
N/C(=N\c1nc2ccccc2o1)NC(=O)/C=C/c1ccccc1 | 12 | -3 | -2 | -12 | 5 | 0
CC1(C)Cc2cccc(OCC(=O)NCc3ccccc3F)c2O1 | 3 | -3 | -10 | 29* | -12 | 4
COc1ccccc1CNC(=O)CCN1C(=O)COc2ccccc21 | -1 | -12 | 1 | -2 | -2 | 1
COc1ccc(N2CCN(CCNC(=O)Nc3ccc([N+](=O)[O-])cc3OC)CC2)cc1 | 2 | -10 | -10 | -1 | -6 | 2
COC(=O)C(NS(=O)(=O)c1ccc(NC(C)=O)cc1)C(C)C (stereo not given) | 4 | -2 | -2 | 0 | -3 | 1
Cc1cc(C)nc(/N=C(\N)Nc2ccc(CC(=O)OC(C)C)cc2)n1 | -20 | 15 | 83* | 59* | -30 | 113*
Cc1nn(-c2ccccn2)c(C)c1Oc1ccccc1O | -3 | -6 | -4 | 7 | -4 | 1
COC(=O)N1CCCCC1c1cc(C(=O)Nc2ccccc2Cl)no1 (stereo not given) | 7 | 2 | -16 | -23 | 28* | 0
O=C(c1ccc(S(=O)(=O)N2CCCC2)cc1)N1CCN(c2cccc(Cl)c2)CC1 | 1 | -3 | 2 | 2 | -11 | 3
Cc1ccc(C(=O)Nc2ccc(OCc3ccccc3)cc2)s1 | -8 | -11 | -3 | 13 | -13 | 0
S=c1[nH]nc(COc2ccccc2)n1Cc1ccccc1 | -2 | -7 | -4 | 0 | -6 | 8
O=C(O)c1cccc(S(=O)(=O)N(Cc2ccccc2)c2ccccc2Cl)c1 | -5 | 1 | 7 | -11 | -2 | 1
CC1(C)NC(=O)N(CC(O)COc2ccccc2C(=O)N2CCCCC2)C1=O (stereo not given) | 6 | -3 | -5 | -9 | 7 | 0
COc1ccc2c(c1)Cc1c-2cc(Br)c(N)c1Br | 2 | -3 | -12 | 0 | 2 | 0
COc1ccc(-c2cnc3c(NC(C)=O)cc(-c4ccccc4OC)cn23)cc1OC | -4 | -1 | -4 | 3 | -6 | 11
COc1ccc(CCNC(=O)Cn2c(=O)n(-c3ccc(C)c(F)c3)c(=O)c3sccc32)cc1OC | 32* | -1 | 3 | -22 | 17 | -2
COc1ccc(NC(=O)COc2ccccc2)cc1Cl | -4 | -3 | 3 | -11 | 8 | 1
